# Source: PubChem BioAssay AID2783 (National Center for Advancing Translational Sciences (NCATS), 2010)
# Inconclusive results are not listed. Activity calls are given as the source filed them. Calls follow the shape of the dose curve; as a rule, active = well fitted inhibition curve with a large enough effect in the polarisation, with a control signal flat (not every such curve was filed as active); inconclusive = small, poorly fitted or top-dose-only effect, or effect the other way, or a change in a side signal; inactive = no such curve, though single readings can be large or run the other way; the % refers to the polarisation.
# Target: Menin (Homo sapiens) (UniProt O00255)
# Test: Confirmation of Inhibitors Targeting the Menin-MLL Interaction in MLL Related Leukemias: Competition With Fluorescein Labeled MLL-derived Peptide
# Details: Fluorescence polarization, fluorescein-MLL peptide displacement from menin; series mostly up to 100 µM
# Text: qHTS Assay for Inhibitors Targeting the Menin-MLL Interaction in MLL Related Leukemias
# NIH Chemical Genomics Center [NCGC]
# NIH Molecular Libraries Probe Centers Network [MLPCN]
# Assay Submitter (PI): Jolanta Grembecka, Tomasz Cierpicki, University of Virginia
# Translocations of the MLL (Mixed Lineage Leukemia) gene are frequently found in human leukemias affecting both children and adults. Fusion of MLL to one of more than 60 genes results in generation of oncogenic proteins upregulating Hox genes, which are vital to blood cell development. Patients harboring fusion of the MLL gene suffer from aggressive leukemias and respond poorly to available therapies. All of the oncogenic fusion proteins have a preserved N-terminal fragment of MLL that has been identified to interact with menin. It has been recently discovered that association with menin is critical to the leukemogenic activity of the MLL fusion oncoproteins. Selective targeting of the menin-MLL interaction could provide an attractive therapeutic approach to develop novel drugs for MLL-related leukemias. Small molecules blocking the menin-MLL interaction should reverse the oncogenic potential of MLL fusion proteins.
# We have developed and optimized a fluorescence polarization-based assay for the identification of Menin-MLL inhibitors. The assay was run employing two different MLL-derived peptides. The present assay uses a 12 amino acid peptide labeled with fluorescein at its N-terminus. This peptide consists of the menin high affinity binding motif from MLL and is potently bound by menin. Another peptide with a mutated sequence, labeled with Texas Red, was used in parallel as a less stringent screen for inhibitors.
# The present assay was run to confirm the activity of hits from the primary screen.
# The Menin protein, the MLL-wild type (w.t.) derived peptide (N-terminal 12 amino acids), the MLL-derived peptide labeled with Texas Red and the MLL-w.t. peptide labeled with Fluorescein were kindly supplied by laboratory of Dr. Jolanta Grembecka, University of Virginia. All protein and peptide solutions were stored in single use aliquots at -80C. The Eu3+ Cyrptate-conjugated mouse monoclonal antibody anti-6 Histidine (Eu3+-AB) and the Streptavidin-XL665 conjugate (XL665) were purchased from Cisbio International (Bedford, MA). All antibody and XL665 conjugate solution stocks were stored in single use aliquots at -20C. The Buffer components for all assays were purchased from Sigma-Aldrich (St. Louis, MO) and Invitrogen (Carlsbad, CA).
# 1. FP reaction buffer: 50 mM Tris-HCl pH 7.5, 50 mM NaCl, 1mM DTT.
# Before use, 0.05% BSA is added.
# 2. Menin protein, MLL-w.t. labeled with fluorescein, MLL-mutant peptide labeled with texas red.
# Stored in singe use aliquots at -80C.
# 3. MLL-w.t. unlabeled peptide as positive control: 10 uM final in FP buffer.
# 1. Prepare Menin at 200 nM, MLL-w.t.-fluorescein at 25 nM, and MLL-mutant-texas red at 50 nM mixture in FP buffer.
# 2. Prepare Menin at 200 nM, MLL-w.t.-fluorescein at 25 nM, MLL-mutant-texas red at 50 nM, and 10 uM MLL-w.t. unlabeled mixture in FP buffer.
# 3. Prepare MLL-w.t.-fluorescein at 25 nM and MLL-mutant-texas red at 50 nM mixture in FP buffer.
# 3. Dispense 4 ul per well of reagent in step 1 in columns 2, 4 - 48 in a black 1536 well plate, dispense 4 ul per well of reagents from steps 2 and 3 in columns 1 and 3 respectively. Incubate plate at ambient for 15 minutes.
# 4. Transfer 23 nl per well of compound to plate and incubate at ambient for 1 hr.
# 5. Read fluorescence polarization for each label using the PerkinElmer Envision.
# Envision protocol for fluorescein: FITC FP Dual Enh Mirror, Excitation filter 480, Emission filter (1) P-pol 535, Emission filter (2) S-pol 535
# Envision protocol for texas red: FP Dual Enh Mirror, Excitation filter 555, Emission filter (1) P-pol 632, Emission filter (2) S-pol 632
# Sequence of Menin (Homo sapiens) (O00255 whole entry, looked up): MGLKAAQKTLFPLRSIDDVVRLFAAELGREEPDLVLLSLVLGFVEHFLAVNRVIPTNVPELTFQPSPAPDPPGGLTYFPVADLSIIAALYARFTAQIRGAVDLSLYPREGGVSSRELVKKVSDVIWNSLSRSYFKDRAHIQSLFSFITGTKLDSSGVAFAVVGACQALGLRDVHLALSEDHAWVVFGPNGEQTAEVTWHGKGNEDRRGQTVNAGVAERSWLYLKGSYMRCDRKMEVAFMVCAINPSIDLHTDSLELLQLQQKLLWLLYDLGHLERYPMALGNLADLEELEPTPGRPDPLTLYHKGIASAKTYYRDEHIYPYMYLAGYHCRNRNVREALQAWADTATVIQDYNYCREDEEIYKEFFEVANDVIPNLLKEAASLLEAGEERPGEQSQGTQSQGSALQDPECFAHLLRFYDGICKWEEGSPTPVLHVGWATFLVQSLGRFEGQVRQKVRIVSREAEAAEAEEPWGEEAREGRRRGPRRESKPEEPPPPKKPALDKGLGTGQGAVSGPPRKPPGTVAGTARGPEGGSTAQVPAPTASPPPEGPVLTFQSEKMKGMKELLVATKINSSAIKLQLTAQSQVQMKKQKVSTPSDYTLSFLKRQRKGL
row,Compound,outcome
1,CCOC(=O)Cc1csc(NC(=O)c2c(O)c3ccccc3n(CCC(C)C)c2=O)n1,inactive
2,O=C1NC(=O)C(=Cc2ccc3ccccc3c2)C(=O)N1,inactive
3,CCCCn1c(=O)c(C(=O)Nc2ccsc2C(=O)OC)c(O)c2ccccc21,inactive
4,O=C(O)CN1C(=O)CN=C(c2ccccn2)c2cc(Cl)ccc21,inactive
5,C[C@@H]1CC[C@@]2(NC1)O[C@H]1C[C@H]3[C@@H]4CC=C5C[C@@H](O)CC[C@]5(C)[C@H]4CC[C@]3(C)[C@H]1[C@@H]2C,inactive
6,O=C(Nc1ccc2ccccc2c1)c1nn(C23CC4CC(CC(C4)C2)C3)cc1Br,inactive
7,CC[C@]12C=CCN3CC[C@@]4(c5ccc(OC)cc5N(C)[C@H]4[C@@](O)(C(=O)OC)[C@@H]1OC(C)=O)C32 (stereo not given in full),inactive
8,COc1ccc(C(O)P(=O)(Oc2ccccc2)Oc2ccccc2)cc1 (stereo not given),inactive
9,OC12C3C4CC5C6C4C1C6C(C53)N2CCc1cccc(F)c1 (stereo not given),inactive
10,C[N+](C)(C)CC#CCN1CCCC1=O,inactive
11,Cc1cc(C(=O)NP(=O)(N2CCOCC2)N2CCOCC2)c(C)n1C1CC1,inactive
12,CCOP(=O)(OCC)C(NC(=O)c1ccccc1C)C(Cl)(Cl)Cl (stereo not given),inactive
13,CCCCCn1c(=O)c(C(=O)Nc2nc(CC(=O)OCC)cs2)c(O)c2ccccc21,inactive
14,COc1cc(/C=N/n2cnnc2)ccc1OC(=O)N(C)C,inactive
15,O=c1oc2ccccc2c(O)c1C(c1ccccn1)c1c(O)c2ccccc2oc1=O,inactive
